About 83,000 compounds went through this panel and 20% of them were active in at least one assay; those are over-represented in the sample as a whole.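 Testing used 96-well plates and a 48-hour single-concentration exposure. Example: -40 means 40% of the starting cells died.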 Values without a mark were called inactive. The source made the active and inactive calls. Rule for the calls: active = growth percent below 10; inactive = the rest.
How the values were obtained:
Assay in all cases: NCI-60 one-dose screen, 48 h (100 = growth as untreated, 0 = no growth, -100 = all killed)
Conditions in all cases: 10 µM unless noted
[1] = test system: NCI-H23 lung
[2] = test system: NCI-H226 lung
[3] = test system: NCI-H322M lung
[4] = test system: HOP-62 NSCLC
[5] = test system: NCI-H460 lung
[6] = test system: HOP-92 NSCLC
[7] = test system: NCI-H522 lung
[8] = test system: A549/ATCC NSCLC
[9] = test system: 786-0 renal
[10] = test system: COLO 205 colon

SMILES | growth [1] | growth [2] | growth [3] [%] | growth [4] | growth [5] | growth [6] | growth [7] | growth [8] | growth [9] | growth [10]
COc1cc2cc(Oc3ccc(NC(=O)Nc4ccc(F)c(C(F)(F)F)c4)cc3)c(C)nc2cc1OCCN1CCOCC1 | 0.421% (active) | 36.6% | 60.7 | 24.4% | 7.19% (active) | -12.9% (active) | 13.6% | 12.7% | 35% | -6.62% (active)
CN1C(=O)CNC(=O)[C@H](NC(=O)c2nc3ccccc3cc2O)CSSC[C@H]1C(=O)NCCCc1nc2ccccc2cc1O | 67.2% | 85.8% | 70.6 | 81.8% | 13.4% | 120% | 60.4% | 48.3% | 113% | -9.63% (active)
CCCCOc1nc2ccc(OC)cc2cc1-c1cc(-c2ccc(Cl)cc2)nc(-c2ccc(Cl)cc2)c1 | 102% | 103% | 99.7 | 110% | 107% | 97.6% | 98.7% | 99.3% | 112% | 112%
CC(=O)CC(c1ccccc1)c1c(C)[nH]c2ccccc12 (stereo not given) | 81.9% | 89.7% | 100 | 93.1% | 106% | 94.3% | 94.4% | 99.5% | 104% | 107%
c1ccc2c(c1)Nc1ccncc1S2 | 99.5% | 84% | 114 | 98.2% | 100% | 97.9% | 92.5% | 100% | 109% | 130%
CC(=O)O.CN1[CH-]N(Cc2ccc(C#N)cc2)c2ccccc21.[Ag+] | 105% | 103% | 105 | 108% | 97.9% | 116% | -89.1% (active) | 68% | 103% | 54%
COc1ccc(/C=N/Nc2cc(=O)[nH]c3ccc(C)cc23)cc1 | 70% | 81.5% | 86.8 | 86.3% | 103% | 88% | 75.2% | 91.3% | 105% | 106%
CCC(C)(c1cc(C(C)(C)C)c(O)c(C(C)(C)C)c1)c1cc(C(C)(C)C)c(O)c(C(C)(C)C)c1 | 96.2% | 100% | 98 | 92.4% | 106% | 92.9% | 86.4% | 93.5% | 99.2% | 107%
O=C(N/N=C/[C@H](O)[C@@H](O)[C@@H](O)[C@H](O)CO)c1ccc(NC(=O)c2cccnc2)cc1 | 110% | 106% | 103 | 113% | 108% | 111% | 96.2% | 102% | 113% | 110%
COc1cc2oc(-c3ccc(O)cc3)cc(=O)c2c(O)c1-c1c(OC)cc(O)c2c(=O)cc(-c3ccc(O)cc3)oc12 | 31.9% | 70.8% | 28.8 | 27% | 11.8% | 62.3% | 45.8% | 69.8% | 48.8% | 67.5%
CN1CCN(c2ccc(-c3cc4c(Nc5ccc(F)c(Cl)c5)ncnn4c3)cn2)CC1 | 102% | 97.7% | 74.7 | 106% | 16.1% | 107% | 98.6% | 85.2% | 100% | 105%
N#Cc1c(-c2ccc(Cl)cc2)nc2c(c(-c3ccccc3)nn2-c2ccccc2)c1-c1ccc(O)cc1 | 49% | 65.9% | 70.8 | 49.9% | 25.1% | 56.4% | 55.6% | 41.9% | 17.7% | 52.6%
O=C(O)CCC/C=C\C[C@H]1C=CC(=O)/C1=C/C[C@@H](O)CCc1cccc(C(F)(F)F)c1 | -22.1% (active) | -39.5% (active) | 11.3 | -31.9% (active) | -65.1% (active) | -20.6% (active) | -62.7% (active) | -7.82% (active) | -31.3% (active) | -38.1% (active)

From PubChem BioAssay (NCI)
